Hit rate of the full screen: of about 5,500 compounds, about 2,000 (36%) were called active. Another 18% or so got no clear call; they are omitted. No stated cut-off is given here; in the data, active means normalized growth mostly below about 0.91 (no sharp cut-off); inconclusive means no clear call, values can overlap the other calls; inactive means mostly above about 0.92. This is one part of the list.
Test: chemical genetic growth profiling, strain panel (AID 1159580);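 further: tested at 20 µM; growth read once vehicle control cultures reached saturation at 30 °C; 1 = growth at the plate median or of vehicle wells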
Conditions: S. cerevisiae deletion strains, growth OD
[1] = locus YAL013W, strain DEP1, stronger effect = lower value
[2] = locus YBR229C, strain ROT2, stronger effect = lower value
[3] = locus YDL101C, strain DUN1, stronger effect = lower value
[4] = locus YDR150W, strain NUM1, stronger effect = lower value
[5] = locus YEL061C, strain CIN8, stronger effect = lower value
[6] = locus YGR078C, strain PAC10, stronger effect = lower value
[7] = locus YHR030C, strain SLT2, stronger effect = lower value
[8] = locus YHR087W, strain rtc3, stronger effect = lower value
[9] = locus YJR043C, strain POL32, stronger effect = lower value
[10] = locus YJR075W, strain HOC1, stronger effect = lower value
[11] = locus YLR039C, strain RIC1, stronger effect = lower value
[12] = locus YLR058C, strain SHM2 (second series), stronger effect = lower value
[13] = locus YLR085C, strain ARP6, stronger effect = lower value
[14] = locus YLR262C, strain YPT6, stronger effect = lower value
[15] = locus YML094W, strain GIM5, stronger effect = lower value
[16] = locus YMR219W, strain ESC1, stronger effect = lower value
[17] = locus YMR263W, strain SAP30, stronger effect = lower value
[18] = locus YNL153C, strain GIM3, stronger effect = lower value
[19] = locus YNL298W, strain CLA4 (second series), stronger effect = lower value
[20] = locus YNL322C, strain KRE1, stronger effect = lower value
[21] = locus YNR030W, strain Alg12, stronger effect = lower value
[22] = locus YPL055C, strain LGE1, stronger effect = lower value
[23] = locus YPL241C, strain CIN2, stronger effect = lower value
[24] = locus YPR135W, strain CTF4, stronger effect = lower value

Measured: normalized growth

O=C(O)CSCC(=O)NC1CCN(Cc2ccccc2)CC1
inactive: [1] 1.01 | [2] 1.01 | [3] 0.997 | [4] 1.01 | [5] 1.02 | [6] 1 | [7] 1.08 | [8] 0.994 | [9] 1 | [10] 1.01 | [11] 1.02 | [12] 0.998 | [13] 0.993 | [14] 1.05 | [15] 1.02 | [16] 1.01 | [17] 0.998 | [18] 1.01 | [19] 1.03 | [20] 1.02 | [21] 1.02 | [22] 1.02 | [23] 1.04 | [24] 1

O=C(NC1CCN(Cc2ccc(Cl)c(Cl)c2)CC1)c1ccccc1
active: [7] 0.641 | locus YOL006C, strain TOP1, stronger effect = lower value 0.683
inactive: [1] 1.01 | [2] 1 | [3] 0.996 | [4] 0.977 | [5] 0.946 | [6] 1.01 | locus YGR229C, strain SMI1, stronger effect = lower value 1 | [8] 0.987 | [9] 1.01 | [10] 1.02 | locus YKL190W, strain CNB1, stronger effect = lower value 1 | [11] 0.94 | [12] 1.01 | [13] 0.86 | [14] 0.825 | [15] 0.889 | [16] 0.992 | [17] 0.998 | [18] 0.988 | [19] 0.986 | [20] 1 | [21] 0.96 | [22] 0.995 | [23] 0.93 | [24] 0.783
